Measurements as given in PubChem BioAssay (NCATS).
Inconclusive results are not listed. Calls of active or inactive are those of the source. Calls come from the whole dose curve; as a rule, active = well fitted cell-killing curve with a large enough effect; inconclusive = small, poorly fitted or top-dose-only effect, or effect the other way; inactive = flat fitted curve, though single readings scatter. Where a SMILES comes first, the peptide text is derived from it. The star is where a group is joined. Hexanoyl = CCCCCC(=O)*

What was measured:
Experiment in all cases: Primary qHTS to identify gynecologic anti-cancer compounds using libraries of approved drugs and bioactive compounds (AID 1345084); note: nearly all actives have a fitted effect of over 55% in size
Details in all cases: Gynecologic cancer cell panel viability, ATPlite luminescence, 48 h; series mostly up to 57.5 µM
OV90 = tested on: OV90
Outline: (§1)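 In this quantitative HTS, cell killing is estimated from loss of ATP-dependent luciferase light. Cells see five compound concentrations over a 48 h exposure.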

PA-1 = tested on: PA-1
Outline: as §1

Tov-21-G = tested on: Tov-21-G
Outline: as §1

Tov112D = tested on: Tov112D
Outline: as §1

Measured: Potency

O=C(O)c1cccc(CN2C(=O)/C(=C(\c3ccccc3)c3ccc(Cl)cc3)c3ccccc32)c1
inactive: all assays above

C/C=C(\C)C1C(C)=CC2CCC(OS(=O)(=O)O)C(C)C2C1/C=C/C=C/C(=O)O (stereo unspecified)
inactive: all assays above

NC(=O)c1ccc(F)c2c1C[C@@H](N(C1CCC1)C1CCC1)CO2
inactive: all assays above

Cc1ccc(COC(=O)N2CC[C@@H](CNc3ncccn3)[C@@H](F)C2)cc1
inactive: all assays above

CC1=C[C@@H]2[C@H]3[C@@H]4O[C@@](C)(CC[C@H]4O)[C@H]3CC(=O)[C@]23C(=O)N[C@@H](CC(C)C)[C@@H]3[C@@H]1C
inactive: all assays above

Cc1cc(C(=O)N2Cc3cnn(C)c3Nc3ccccc32)ccc1CNC(=O)N1CCN(Cc2cc(O)cc(O)c2)CC1
inactive: all assays above

CC1CCC23COC(=O)C2=CC(O)CC3C1(C)CCc1ccoc1 (stereo unspecified)
inactive: all assays above

COc1cc(C2CC(=O)Nc3c2cc(Br)c2ccccc32)cc(OC)c1OC (stereo unspecified)
inactive: all assays above

COC(=O)C1=CO[C@@H](O[C@@H]2O[C@H](CO)[C@@H](O)[C@H](O)[C@H]2O)[C@@H]2[C@@H](C)[C@@H](O)C(O)[C@H]12 (stereo partly specified)
inactive: all assays above

CC(=O)NC(Cc1c[nH]c2ccccc(=O)c12)C(=O)O (stereo unspecified)
inactive: all assays above

C=CC1(C)C=C2CC[C@H]3[C@@](C)(C(=O)O)CCC[C@]3(C)C2CC1 (stereo partly specified)
inactive: all assays above

C[C@@H]1CCC2C(C)(C)[C@H](O)[C@H](O)C[C@]2(C)[C@@]12Cc1c(O)cc3c(c1O2)CN(CCCC(=O)O)C3=O (stereo partly specified)
inactive: all assays above

Cc1nc2ccccc2c(-c2ccc3c4c(ccnc24)CCO3)c1[C@H](OC(C)(C)C)C(=O)O
inactive: all assays above

CC1(C)C=Cc2c(ccc3c2N=C2C(C)(C)[C@@H]4C[C@]56CCCN5C(=O)[C@@]4(C[C@]23O)NC6=O)O1
inactive: all assays above

CC1=C2C[C@@]3(C)C(CCC[C@@H]3C)C(O)C2(O)OC1=O (stereo partly specified)
inactive: all assays above

CCCCNc1nc(N)c2[nH]c(=O)n(Cc3ccc(OCCN(C)C)nc3)c2n1
inactive: all assays above

CCCCCC(=O)N1CCC[C@H]1C(=O)N[C@@H](Cc1ccc(O)cc1)C(=O)OC (Hexanoyl-Pro-Tyr-OMe)
inactive: all assays above

CC(C)c1ccc2c(c1)[C@H](O)CC1[C@@](C)(C(=O)O)CCC[C@]21C (stereo partly specified)
inactive: all assays above

CC1(C)CC[C@]2(C(=O)O)CC[C@]3(C)C(=CCC4[C@@]5(C)C[C@@H](O)[C@H](O)[C@@](C)(CO)C5[C@H](O)C[C@]43C)[C@@H]2C1 (stereo partly specified)
inactive: all assays above

CCOc1ccc(-c2cc(NC(=O)c3c(F)cccc3F)c(C(=O)O)s2)cc1
inactive: all assays above

O=C(O)Cn1nnc(-c2ccc(CN(CCCCOc3ccc(CN4CCCC4)cc3)CCc3ccccc3)cc2)n1
inactive: all assays above

CCC(C)C1NC(=O)C2C(C)CCN2C(=O)C(CC(O)CO)OC(=O)CCNC(=O)C(C)N(C)C(=O)C(C(C)C)N(C)C1=O (stereo unspecified)
inactive: all assays above

C=C1CC[C@H]2[C@@](C)(CCC(OC3OC(CO)C(O)C(O)C3O)[C@@]2(C)CO)C1C(=O)CC1=CCOC1=O (stereo partly specified)
inactive: all assays above

CC(=O)OC12CC(C)C(O)C1/C=C(/COC1OC(CO)C(O)C(O)C1O)CCC1C(/C=C(\C)C2=O)C1(C)C (stereo unspecified)
inactive: all assays above
